Results from ChEMBL document CHEMBL3988442, “University of Dundee, Small-Polar-MMV Screening Library” (2021).
For some of these results: Entries with a potency or affinity are not part of this list.

How the values were obtained:
Set-up in all cases: scale not given: direction of the effect not stated beside the values
[1] = molecular target: Protein translocase subunit SecA (Escherichia coli (strain K12)) (UniProt P10408); test: Assay to Identify E. coli SecA ATPase Inhibitors; assay type: functional; settings: 30 µM
Sequence of Protein translocase subunit SecA (Escherichia coli (strain K12)) (P10408 whole entry): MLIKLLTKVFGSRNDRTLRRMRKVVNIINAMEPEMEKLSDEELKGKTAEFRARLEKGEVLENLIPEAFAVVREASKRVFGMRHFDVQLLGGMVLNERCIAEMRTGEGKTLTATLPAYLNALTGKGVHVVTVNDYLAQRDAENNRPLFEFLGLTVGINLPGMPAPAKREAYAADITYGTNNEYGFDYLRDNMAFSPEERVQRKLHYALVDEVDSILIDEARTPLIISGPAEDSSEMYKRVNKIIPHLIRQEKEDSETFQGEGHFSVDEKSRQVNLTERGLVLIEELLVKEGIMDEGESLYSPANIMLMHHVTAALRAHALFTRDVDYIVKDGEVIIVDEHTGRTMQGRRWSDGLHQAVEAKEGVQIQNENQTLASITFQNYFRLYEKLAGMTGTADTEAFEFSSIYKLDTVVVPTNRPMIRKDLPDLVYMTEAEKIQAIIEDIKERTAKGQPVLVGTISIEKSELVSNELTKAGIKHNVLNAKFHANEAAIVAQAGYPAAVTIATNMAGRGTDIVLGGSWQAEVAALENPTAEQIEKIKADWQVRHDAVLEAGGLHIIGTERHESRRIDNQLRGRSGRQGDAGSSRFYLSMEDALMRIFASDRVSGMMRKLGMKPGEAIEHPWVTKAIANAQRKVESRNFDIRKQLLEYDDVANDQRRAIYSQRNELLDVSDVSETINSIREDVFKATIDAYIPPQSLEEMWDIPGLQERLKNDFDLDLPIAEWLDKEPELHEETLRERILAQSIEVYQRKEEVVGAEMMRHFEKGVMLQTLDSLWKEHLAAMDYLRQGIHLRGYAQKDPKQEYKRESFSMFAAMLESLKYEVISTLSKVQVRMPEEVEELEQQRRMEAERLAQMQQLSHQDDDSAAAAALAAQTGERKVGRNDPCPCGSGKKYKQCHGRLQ

[2] = molecular target: T1, Ubiquitin-activating enzyme e1, putative (Leishmania donovani (strain BPK282A1)) (UniProt E9BSI1); test: Leishmania donovani Ubiquitin Activating Enzyme (LdE1); assay type: functional; settings: 30 µM
T1 sequence (whole entry): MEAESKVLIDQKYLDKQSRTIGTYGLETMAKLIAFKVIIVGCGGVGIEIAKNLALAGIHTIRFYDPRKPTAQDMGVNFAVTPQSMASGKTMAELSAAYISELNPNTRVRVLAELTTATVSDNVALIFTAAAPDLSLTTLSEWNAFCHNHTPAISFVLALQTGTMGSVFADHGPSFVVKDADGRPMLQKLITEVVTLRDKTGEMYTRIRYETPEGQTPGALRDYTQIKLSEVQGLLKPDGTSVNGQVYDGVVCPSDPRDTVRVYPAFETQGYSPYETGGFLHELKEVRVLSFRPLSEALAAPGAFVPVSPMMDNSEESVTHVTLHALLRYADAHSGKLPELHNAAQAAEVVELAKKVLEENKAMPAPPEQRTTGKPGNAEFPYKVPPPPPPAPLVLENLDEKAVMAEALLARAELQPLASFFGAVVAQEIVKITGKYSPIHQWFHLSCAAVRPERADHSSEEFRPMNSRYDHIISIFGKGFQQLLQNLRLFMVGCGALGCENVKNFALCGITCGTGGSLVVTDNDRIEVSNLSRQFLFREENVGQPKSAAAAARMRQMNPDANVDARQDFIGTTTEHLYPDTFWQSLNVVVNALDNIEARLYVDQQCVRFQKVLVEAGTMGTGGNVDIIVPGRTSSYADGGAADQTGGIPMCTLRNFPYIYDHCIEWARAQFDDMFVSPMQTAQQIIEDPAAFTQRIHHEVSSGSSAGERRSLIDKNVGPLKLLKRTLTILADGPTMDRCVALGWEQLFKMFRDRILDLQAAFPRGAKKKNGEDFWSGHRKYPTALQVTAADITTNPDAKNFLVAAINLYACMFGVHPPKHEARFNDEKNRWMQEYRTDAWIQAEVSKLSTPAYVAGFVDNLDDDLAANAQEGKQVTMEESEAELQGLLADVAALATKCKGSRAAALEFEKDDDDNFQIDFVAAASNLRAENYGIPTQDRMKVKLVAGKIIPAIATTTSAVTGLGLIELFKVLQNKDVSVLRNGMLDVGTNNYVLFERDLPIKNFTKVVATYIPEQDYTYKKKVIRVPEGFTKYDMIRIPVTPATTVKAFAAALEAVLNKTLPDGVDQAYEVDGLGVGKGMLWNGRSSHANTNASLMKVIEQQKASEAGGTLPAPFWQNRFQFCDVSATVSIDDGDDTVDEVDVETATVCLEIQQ

[3] = molecular target: AMP-activated protein kinase, AMPK (Homo sapiens) (UniProt P54646+O43741+P54619+Q9UGJ0+Q9Y478+Q13131+Q9UGI9); test: AMP-dependent Kinase enzyme assay. An in vitro enzyme assay that detects ADP turnover that is directly proportional to AMPK activity. This uses naive AMPK that is activated during the assay with MK-8722; assay type: functional; settings: 30 µM
[4] = molecular target: Sialic acid-binding Ig-like lectin 9 (Homo sapiens) (UniProt Q9Y336); test: Hs-Siglec9 ALPHAscreen SOP 20170721; settings: 10 µM
Sequence of Sialic acid-binding Ig-like lectin 9 (Homo sapiens) (Q9Y336 whole entry): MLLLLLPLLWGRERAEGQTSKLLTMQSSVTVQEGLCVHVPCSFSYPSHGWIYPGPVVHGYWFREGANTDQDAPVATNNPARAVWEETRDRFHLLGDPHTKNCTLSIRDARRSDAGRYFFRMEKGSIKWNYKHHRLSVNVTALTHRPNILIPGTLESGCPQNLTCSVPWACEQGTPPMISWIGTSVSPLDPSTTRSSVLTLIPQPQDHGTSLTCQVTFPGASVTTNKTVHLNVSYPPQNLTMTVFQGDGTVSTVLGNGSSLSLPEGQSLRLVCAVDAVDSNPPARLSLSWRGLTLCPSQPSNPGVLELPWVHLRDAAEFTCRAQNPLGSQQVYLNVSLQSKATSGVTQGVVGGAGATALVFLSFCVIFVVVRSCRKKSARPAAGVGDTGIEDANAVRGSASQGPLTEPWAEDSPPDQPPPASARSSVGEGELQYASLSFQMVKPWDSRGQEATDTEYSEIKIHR

[5] = system: Trypanosoma cruzi; test: Trypanosoma cruzi phosphomannomutase and mannose-1-phosphate guanylyltransferase assay; assay type: functional; settings: 10 µM
[6] = molecular target: T2, Arginase-2, mitochondrial (Homo sapiens) (UniProt P78540); test: in vitro enzyme assay to detect the production of urea directly proportional to the activity of Arginase II; assay type: functional; settings: 33.3 µM; also: in the data most compounds retested in dose-response had high values
T2 sequence (whole entry): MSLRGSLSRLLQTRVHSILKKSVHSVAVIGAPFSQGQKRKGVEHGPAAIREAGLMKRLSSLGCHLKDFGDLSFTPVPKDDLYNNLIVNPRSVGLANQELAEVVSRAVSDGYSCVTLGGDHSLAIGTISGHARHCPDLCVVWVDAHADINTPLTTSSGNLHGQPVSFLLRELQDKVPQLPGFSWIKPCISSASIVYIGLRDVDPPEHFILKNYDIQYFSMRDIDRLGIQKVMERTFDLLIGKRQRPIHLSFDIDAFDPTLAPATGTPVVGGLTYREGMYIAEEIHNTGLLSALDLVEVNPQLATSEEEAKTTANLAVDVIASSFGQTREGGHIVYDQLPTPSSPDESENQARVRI

[7] = molecular target: T3, Proteasome subunit beta (Trypanosoma cruzi) (UniProt O96673); test: Trypanosoma cruzi proteasome chymotrypsin-like activity (TcProtChymo) assay.; also: in the data most compounds retested in dose-response had high values; assay type: functional; settings: 9.37 µM
T3 sequence (whole entry): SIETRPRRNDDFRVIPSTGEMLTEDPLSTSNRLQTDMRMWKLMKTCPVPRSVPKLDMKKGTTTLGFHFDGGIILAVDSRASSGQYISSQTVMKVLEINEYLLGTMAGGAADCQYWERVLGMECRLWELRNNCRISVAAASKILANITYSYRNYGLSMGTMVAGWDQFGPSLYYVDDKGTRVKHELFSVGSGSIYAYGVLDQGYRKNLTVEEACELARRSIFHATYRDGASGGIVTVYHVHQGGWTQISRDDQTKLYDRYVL

[8] = organism: Homo sapiens; test: To identify inhibition of the IFN signalling (Jak-Stat) pathway via expression of an eGFP reporter gene under the control of an IFN-stimulated response element (ISRE) containing MxA promoter.; assay type: functional; settings: 30 µM
[9] = molecular target: T4, Tyrosyl-tRNA synthetase, putative (Trypanosoma cruzi (strain CL Brener)) (UniProt Q4DSP6); test: Trypanosoma cruzi tyrosyl tRNA synthetase (TcYRS) _High Tyrosine SOP; assay type: functional; settings: 30 µM; also: in the data most compounds retested in dose-response had high values
T4 sequence (whole entry): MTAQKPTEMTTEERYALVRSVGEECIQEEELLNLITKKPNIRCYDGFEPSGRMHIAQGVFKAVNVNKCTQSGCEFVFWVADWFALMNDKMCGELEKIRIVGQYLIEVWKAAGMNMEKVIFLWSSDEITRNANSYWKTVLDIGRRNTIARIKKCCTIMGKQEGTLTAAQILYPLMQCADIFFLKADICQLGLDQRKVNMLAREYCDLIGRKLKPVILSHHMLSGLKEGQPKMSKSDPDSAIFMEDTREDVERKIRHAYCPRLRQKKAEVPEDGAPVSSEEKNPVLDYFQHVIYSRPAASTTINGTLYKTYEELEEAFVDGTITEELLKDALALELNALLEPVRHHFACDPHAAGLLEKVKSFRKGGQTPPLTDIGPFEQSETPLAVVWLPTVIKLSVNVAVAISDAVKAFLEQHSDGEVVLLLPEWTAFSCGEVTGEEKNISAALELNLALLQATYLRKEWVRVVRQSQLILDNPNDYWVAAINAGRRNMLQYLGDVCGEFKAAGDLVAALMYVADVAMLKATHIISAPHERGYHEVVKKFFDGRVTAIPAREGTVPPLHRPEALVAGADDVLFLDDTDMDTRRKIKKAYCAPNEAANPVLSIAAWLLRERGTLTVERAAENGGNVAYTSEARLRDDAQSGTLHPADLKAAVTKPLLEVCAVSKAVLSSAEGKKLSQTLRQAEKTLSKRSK

[10] = molecular target: T4, Tyrosyl-tRNA synthetase, putative (Trypanosoma cruzi (strain CL Brener)); test: Trypanosoma cruzi tyrosyl tRNA synthetase (TcYRS) SOP; assay type: functional; settings: 30 µM
[11] = molecular target: Chromo domain-containing protein 1 (Saccharomyces cerevisiae (strain ATCC 204508 / S288c) (Baker's yeast)) (UniProt P32657); test: ScCHD-1 Enzyme Inhibition Assay; assay type: functional; settings: 30 µM; also: in the data most compounds retested in dose-response had high values
Sequence of Chromo domain-containing protein 1 (Saccharomyces cerevisiae (strain ATCC 204508 / S288c) (Baker's yeast)) (P32657 whole entry, the tested form may be a part): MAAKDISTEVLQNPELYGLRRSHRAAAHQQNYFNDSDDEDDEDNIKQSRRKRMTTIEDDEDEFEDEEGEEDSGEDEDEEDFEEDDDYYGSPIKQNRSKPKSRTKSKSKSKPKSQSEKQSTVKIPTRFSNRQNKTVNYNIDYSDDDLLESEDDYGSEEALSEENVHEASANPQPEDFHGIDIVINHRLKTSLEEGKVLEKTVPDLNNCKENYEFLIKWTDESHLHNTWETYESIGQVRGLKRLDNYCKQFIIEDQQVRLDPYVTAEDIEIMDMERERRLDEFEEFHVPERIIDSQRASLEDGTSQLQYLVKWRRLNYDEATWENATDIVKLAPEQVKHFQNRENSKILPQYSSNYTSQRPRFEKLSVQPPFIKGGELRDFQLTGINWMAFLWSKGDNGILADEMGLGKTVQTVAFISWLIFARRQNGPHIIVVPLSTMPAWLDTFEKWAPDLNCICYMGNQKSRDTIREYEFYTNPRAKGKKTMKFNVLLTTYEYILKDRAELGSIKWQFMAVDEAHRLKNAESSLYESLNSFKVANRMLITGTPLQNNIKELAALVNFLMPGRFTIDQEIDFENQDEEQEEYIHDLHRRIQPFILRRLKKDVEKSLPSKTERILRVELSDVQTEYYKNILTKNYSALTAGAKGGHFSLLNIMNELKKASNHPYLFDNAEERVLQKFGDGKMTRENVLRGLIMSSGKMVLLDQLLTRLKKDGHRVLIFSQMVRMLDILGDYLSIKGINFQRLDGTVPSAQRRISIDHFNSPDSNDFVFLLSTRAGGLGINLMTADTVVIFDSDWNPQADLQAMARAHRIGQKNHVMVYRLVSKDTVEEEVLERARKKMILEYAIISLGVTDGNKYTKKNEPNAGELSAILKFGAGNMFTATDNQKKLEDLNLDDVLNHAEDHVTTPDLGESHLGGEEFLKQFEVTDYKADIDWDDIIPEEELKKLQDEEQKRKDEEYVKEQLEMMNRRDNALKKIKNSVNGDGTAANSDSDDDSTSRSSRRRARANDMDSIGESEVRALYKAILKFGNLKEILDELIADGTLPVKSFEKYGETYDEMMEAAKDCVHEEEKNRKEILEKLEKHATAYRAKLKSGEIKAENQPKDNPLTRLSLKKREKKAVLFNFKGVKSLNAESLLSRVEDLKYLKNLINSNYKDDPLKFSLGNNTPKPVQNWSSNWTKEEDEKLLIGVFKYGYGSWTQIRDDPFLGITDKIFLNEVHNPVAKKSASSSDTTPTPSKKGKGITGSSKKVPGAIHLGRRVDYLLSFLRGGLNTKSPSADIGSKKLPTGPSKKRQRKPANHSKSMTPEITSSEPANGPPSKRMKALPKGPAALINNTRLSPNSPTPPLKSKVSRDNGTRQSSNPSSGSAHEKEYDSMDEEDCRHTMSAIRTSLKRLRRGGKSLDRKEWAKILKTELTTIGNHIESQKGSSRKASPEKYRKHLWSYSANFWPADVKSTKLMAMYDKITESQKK

| Structure (SMILES) | Percent Effect [1] [%] | Percent Effect [2] [%] | Percent Effect [3] [%] | Percent Effect [4] [%] | Percent Effect [5] [%] | Percent Effect [6] [%] | Percent Effect [7] [%] | Percent Effect [8] [%] | Percent Effect [9] [%] | Percent Effect [10] [%] | Percent Effect [11] [%] |
| --- | --- | --- | --- | --- | --- | --- | --- | --- | --- | --- | --- |
| c1ccc(-c2nc(CN3CCCC(Cn4cncn4)C3)co2)cc1 (stereo not given) | -0.495 | 29.1 | -4 | -3.43 | 1.54 | -5.81 | 18.2 | 14.8 | 6.25 | 10.1 | -13.6 |
| Cn1nc(C2CCCN(C(=O)CO)C2)cc1O (stereo not given) | -4.16 | -6.76 | -113 | -1.22 | -3.75 | -0.232 | 1.4 | -6.44 | -6.45 | -9.09 | -2.64 |
| Cc1n[nH]cc1CNc1ccc2c(c1)CN(C(=O)OC(C)(C)C)CC2 | -2.19 | 5.2 | -9.51 | 0.686 | 2.26 | -8.28 | 15.5 | 68.8 | 2.15 | 3.7 | -6.66 |
| Cc1ccccc1CNC(=O)Cc1c(C)nc2cc(=O)[nH]n2c1C | -2.72 | 13.2 | -32.1 | 17.4 | 4.13 | -4.21 | 4.18 | 2.25 | 9.31 | 17.1 | -11.1 |
| O=C(c1cc(F)ccc1F)C1CCN(C(=O)c2ccccn2)CC1 | -3.32 | 13 | 3.21 | -2.77 | 1.27 | 3.58 | 17.1 | 21.7 | 7.62 | 23.5 | -13.2 |
| O=C(c1c[nH]c(=O)c(Cl)c1)N1C[C@@H]2CC[C@H](C1)N(Cc1ccccc1)C2 | -3.94 | 5.48 | 12.1 | 13.9 | 2.58 | -8.78 | 15.2 | 9.64 | 2.08 | 11.1 | -3.03 |
| Cc1ccc(OCCC(=O)NC2CCc3nc(C)cn3C2)cc1 (stereo not given) | -3.65 | 5.26 | 5.43 | 5.54 | 0.0974 | -4.73 | 14.7 | 15.1 | 3.19 | 10.4 | -1.61 |
| Cc1ccccc1CN1CCC(NCC2CNc3ccnn3C2)CC1 (stereo not given) | -0.777 | 0 | -17.1 | -4.24 | 1.27 | 1.24 | 11.4 | -3.35 | 6.45 | 13.6 | -5.59 |
| COc1cc(CCC(C)O)c(OC)c2c1OCO2 (stereo not given) | -5.08 | -1.33 | -4.24 | -3.72 | -4.13 | -6.51 | 11.5 | -0.862 | -1.06 | 0 | -6.82 |
| Cc1nc(C)n(C2CCCN(C(=O)c3csnn3)C2)n1 (stereo not given) | -2.6 | 21.6 | -13 | -1.58 | -2.92 | -7.21 | 16.2 | 15.5 | 4.43 | 18.5 | -4.56 |
| Cc1nc(CN2CCn3cc(CNC(=O)C4CCC4)nc3C2)cs1 | -1.94 | 13.3 | -0.557 | 6.49 | 4.63 | -45.3 | 24.1 | -2.13 | 9.38 | 27.5 | -8.63 |
| NC(=O)c1cccc(CC2CCN(C(=O)CCCN3CCOCC3)C2)c1 (stereo not given) | -2.51 | -2.74 | 4.39 | -12.6 | -1.18 | -2.27 | -3.02 | 6.37 | 2.15 | 2.5 | -1.16 |
| Cc1ccc(N2CCCC(NCc3ccsc3)C2)nn1 (stereo not given) | 1.41 | 13.5 | -7.55 | 2.96 | -6.7 | 1.6 | 8.29 | 11 | 4.43 | 16.1 | -7.21 |
| Cc1cncc(C(=O)N2CCC(Cn3cc(-c4ccsc4)nn3)CC2)c1 | -2.48 | 2.7 | 0.205 | 2.1 | -3.86 | -0.476 | 11.6 | 7.16 | 1.59 | 9.76 | -1.22 |
| CC(=O)NCCC1CCCCN1S(=O)(=O)c1cccc(C#N)c1 (stereo not given) | -7.77 | 8.22 | 1.2 | 3.78 | 1.98 | -2 | 13.6 | 4.41 | 2.08 | 8.64 | 0.784 |
| Cc1ccc(C2CSCCN2C(=O)c2ccc(C(N)=O)cc2)o1 (stereo not given) | -2.99 | 5.41 | -7.52 | 13.6 | 1.47 | 20.6 | 10 | -21.9 | 4.3 | 11.1 | -2.9 |
| CN(Cc1ccsc1)C(=O)c1cc2c([nH]c1=O)CCCC2=O | -3.09 | 13.5 | -2.3 | 9.82 | -2.32 | -0.185 | 16.5 | 3 | 4.95 | 18.3 | -6.06 |
| O=C(c1ccc(Br)o1)N1CCCC(n2cncn2)C1 (stereo not given) | -5.45 | -1.39 | 0.96 | -6.28 | -3.6 | -2.21 | 4.04 | 7.55 | 0 | 2.56 | 1.43 |
| N#Cc1ncn(CCC(=O)Nc2c(Cl)cccc2Cl)n1 | -1.01 | 2.74 | -1.08 | 6.16 | 1.59 | -24.8 | 19.6 | -3.99 | 11.5 | 21 | -3.19 |
| CC(C)CC1SCC(=O)Nc2c1cnn2-c1ccc(F)cc1 (stereo not given) | -4.89 | 6.67 | 1.34 | 3.64 | 4.91 | -3.35 | 2.03 | 1.9 | 6.35 | 7.69 | -4.25 |
